Experimental data from the supplement of paper PMC7393113.
± gives the standard deviation of the averaged measurements.

System: iBMDM (immortalised mouse bone-marrow-derived macrophages), LPS-stimulated
Experiment: mitochondrial superoxide (MitoSOX fluorescence) fold increase over unstimulated control; higher = more LPS-induced mitochondrial ROS (less inhibition)
Conditions: inhibitor concentration: 500 nM, LPS: 100 ng/ml
Summary of the method: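 Mitochondrial superoxide values are mean fold induction compared with untreated macrophages. Triplicate wells of immortalised mouse bone-marrow-derived macrophages in phenol-red-free 1% FCS/DMEM received kinase inhibitors (500 nM) for 30 min, then 1 μM MitoSox for 10 min, then LPS (100 ng/ml). Fluorescence (510/580 nm) was taken every 60 min for 4 h.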

Question: Which results are given for `C[C@]1(O)C[C@@H](c2nc(-c3ccc4ccc(-c5ccccc5)nc4c3)c3c(N)nccn32)C1` [OSI-906 (Linsitinib)]?
Answer: mitochondrial superoxide (time after LPS: 1 h): 1.45 ± 0.18; mitochondrial superoxide (time after LPS: 2 h): 1.51 ± 0.21; mitochondrial superoxide (time after LPS: 4 h): 1.56 ± 0.19

Question: Which mitochondrial superoxide (time after LPS: 1 h) does the source give for `CCN(CC)CCCCNc1ncc2cc(-c3cc(OC)cc(OC)c3)c(NC(=O)NC(C)(C)C)nc2n1` here?
Answer: Its mitochondrial superoxide is 1.16 ± 0.036.

Question: What about the mitochondrial superoxide (time after LPS: 2 h) of the same molecule?
Answer: The mitochondrial superoxide was 1.11 ± 0.048.

Question: What about the mitochondrial superoxide (time after LPS: 4 h) of the same molecule?
Answer: Its mitochondrial superoxide is 1.12 ± 0.045.

Question: For `CC(C)n1nc(-c2cc3cc(O)ccc3[nH]2)c2c(N)ncnc21`, which mitochondrial superoxide (time after LPS: 1 h) is on record?
Answer: Its mitochondrial superoxide is 1.03 ± 0.088.

Question: What about the mitochondrial superoxide (time after LPS: 2 h) of the same molecule?
Answer: Its mitochondrial superoxide is 1.15 ± 0.12.

Question: What about the mitochondrial superoxide (time after LPS: 4 h) of the same molecule?
Answer: Its mitochondrial superoxide is 1.28 ± 0.063.

Question: With `CC1=C(C(=O)Nc2cc3cn[nH]c3cc2F)C(c2ccc(C(F)(F)F)cc2)CC(=O)N1` (stereo not drawn) as the molecule, how does the mitochondrial superoxide (time after LPS: 1 h) read?
Answer: The mitochondrial superoxide was 1.23 ± 0.085.

Question: What about the mitochondrial superoxide (time after LPS: 2 h) of the same molecule?
Answer: The mitochondrial superoxide was 1.26 ± 0.033.

Question: What about the mitochondrial superoxide (time after LPS: 4 h) of the same molecule?
Answer: The mitochondrial superoxide was 1.35 ± 0.057.

Question: Which results are given for `Cc1ccc(S(=O)(=O)Nc2nc3ccccc3nc2Nc2ccc3nsnc3c2)cc1`?
Answer: mitochondrial superoxide (time after LPS: 1 h): 1.4 ± 0.089; mitochondrial superoxide (time after LPS: 2 h): 1.48 ± 0.091; mitochondrial superoxide (time after LPS: 4 h): 1.56 ± 0.041

Question: Which results are given for `O=C1NCCc2[nH]c(-c3ccncc3)cc21`?
Answer: mitochondrial superoxide (time after LPS: 1 h): 1.31 ± 0.054; mitochondrial superoxide (time after LPS: 2 h): 1.41 ± 0.039; mitochondrial superoxide (time after LPS: 4 h): 1.63 ± 0.06

Question: For `CN1CCC(CNc2ccc3ncc(-c4cccc(OC(F)(F)F)c4)n3n2)CC1` [SGI-1776 free base], which mitochondrial superoxide (time after LPS: 1 h) is on record?
Answer: The mitochondrial superoxide was 1.13 ± 0.048.

Question: And the mitochondrial superoxide (time after LPS: 2 h)?
Answer: Its mitochondrial superoxide is 1.22 ± 0.052.

Question: What about the mitochondrial superoxide (time after LPS: 4 h) of the same molecule?
Answer: The mitochondrial superoxide was 1.33 ± 0.071.

Question: Which results are given for `N#CC(=Cc1ccc(O)c(O)c1)C(=O)NCc1ccccc1` [AG-490 (Tyrphostin B42)]?
Answer: mitochondrial superoxide (time after LPS: 1 h): 1.35 ± 0.052; mitochondrial superoxide (time after LPS: 2 h): 1.36 ± 0.041; mitochondrial superoxide (time after LPS: 4 h): 1.44 ± 0.097

Question: How did the mitochondrial superoxide (time after LPS: 1 h) turn out when `Cn1cc(-c2ccc3ncc(Cc4ccc5ncccc5c4)n3n2)cn1` was run?
Answer: Its mitochondrial superoxide is 1.24 ± 0.1.

Question: What about the mitochondrial superoxide (time after LPS: 2 h) of the same molecule?
Answer: The mitochondrial superoxide was 1.34 ± 0.053.

Question: And the mitochondrial superoxide (time after LPS: 4 h)?
Answer: Its mitochondrial superoxide is 1.61 ± 0.14.

Question: With `C[C@@H]1CN(CC(=O)Nc2ccc3c(c2)Cc2cccc(-c4cc(=O)cc(N5CCOCC5)o4)c2S3)C[C@H](C)O1` as the molecule, how does the mitochondrial superoxide (time after LPS: 1 h) read?
Answer: Its mitochondrial superoxide is 1.2 ± 0.07.

Question: What about the mitochondrial superoxide (time after LPS: 2 h) of the same molecule?
Answer: The mitochondrial superoxide was 1.31 ± 0.059.

Question: What about the mitochondrial superoxide (time after LPS: 4 h) of the same molecule?
Answer: Its mitochondrial superoxide is 1.44 ± 0.015.

Question: With `CCS(=O)(=O)Nc1ccc2[nH]c(O)c(C(=Nc3ccc(CN4CCCCC4)cc3)c3ccccc3)c2c1` [Hesperadin] as the molecule, how does the mitochondrial superoxide (time after LPS: 1 h) read?
Answer: Its mitochondrial superoxide is 1.1 ± 0.02.

Question: What about the mitochondrial superoxide (time after LPS: 2 h) of the same molecule?
Answer: The mitochondrial superoxide was 1.13 ± 0.031.

Question: And the mitochondrial superoxide (time after LPS: 4 h)?
Answer: Its mitochondrial superoxide is 1.28 ± 0.046.

Question: For `Cc1cc(C)nc(NS(=O)(=O)c2ccc(NC(=S)NC(=O)COc3ccc(Br)cc3Cl)cc2)n1`, which mitochondrial superoxide (time after LPS: 1 h) is on record?
Answer: The mitochondrial superoxide was 1.42 ± 0.087.

Question: What about the mitochondrial superoxide (time after LPS: 2 h) of the same molecule?
Answer: The mitochondrial superoxide was 1.45 ± 0.1.

Question: And the mitochondrial superoxide (time after LPS: 4 h)?
Answer: Its mitochondrial superoxide is 1.61 ± 0.055.

Question: Which results are given for `N#C/C(=C(/N)Sc1ccc(N)cc1)c1ccccc1C(F)(F)F`?
Answer: mitochondrial superoxide (time after LPS: 1 h): 1.35 ± 0.024; mitochondrial superoxide (time after LPS: 2 h): 1.42 ± 0.092; mitochondrial superoxide (time after LPS: 4 h): 1.506 ± 0.0063

Question: Which results are given for `Cc1ccc(S(=O)(=O)C=CC#N)cc1`?
Answer: mitochondrial superoxide (time after LPS: 1 h): 1.19 ± 0.044; mitochondrial superoxide (time after LPS: 2 h): 1.19 ± 0.073; mitochondrial superoxide (time after LPS: 4 h): 1.34 ± 0.095

Question: How did the mitochondrial superoxide (time after LPS: 1 h) turn out when `CNC(=O)c1cc(Oc2ccc(NC(=O)Nc3ccc(Cl)c(C(F)(F)F)c3)c(F)c2)ccn1` [Regorafenib (BAY 73-4506)] was run?
Answer: Its mitochondrial superoxide is 1.5 ± 0.04.

Question: And the mitochondrial superoxide (time after LPS: 2 h)?
Answer: The mitochondrial superoxide was 1.68 ± 0.057.

Question: What about the mitochondrial superoxide (time after LPS: 4 h) of the same molecule?
Answer: Its mitochondrial superoxide is 1.71 ± 0.062.

Question: With `N#CCNC(=O)c1ccc(-c2ccnc(Nc3ccc(N4CCOCC4)cc3)n2)cc1` as the molecule, how does the mitochondrial superoxide (time after LPS: 1 h) read?
Answer: Its mitochondrial superoxide is 1.05 ± 0.071.

Question: And the mitochondrial superoxide (time after LPS: 2 h)?
Answer: Its mitochondrial superoxide is 1.17 ± 0.017.

Question: And the mitochondrial superoxide (time after LPS: 4 h)?
Answer: Its mitochondrial superoxide is 1.27 ± 0.13.
